The source of these data is PubChem BioAssay (NCI).

Each structure is given as a SMILES string. About 79,000 compounds went through this panel and 15% of them were active in at least one assay; those are over-represented in the sample as a whole. Unmarked numbers belong to inactive results. Calls of active or inactive are those of the source. Rule as the data show it: active = growth inhibition above about 70%; inactive = the rest.

This experiment in a line: NCI Yeast Anticancer Drug Screen. Data for the bub3 strain (AID 167). The following applies: S. cerevisiae bub3 mutant strain, at 5.0 µM (retest, dose inferred, filed as 0.5), active compounds read high. In a few lines:
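Mutant yeast screening strain plus compound; vehicle-treated cultures serve as the 0% inhibition reference.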
With `O=[N+]([O-])c1cc[n+]([O-])c2ccccc12`, the growth inhibition was 98% (active).
Next, `COc1c[c]([Hg][O]C(C)=O)c(OC)c(NC(=O)CC(C)=O)[c]1[Hg][O]C(C)=O`: 99% (active); `CN(C)c1ccc(C2N(Cc3ccc(N(CCCl)CCCl)cc3)CCCN2Cc2ccc(N(CCCl)CCCl)cc2)cc1`: 0%.
Then `CC(=O)c1ccc(-[n+]2c(C)cc(-c3ccccc3)cc2C)cc1`, with -4%; and `[O]=[Sb]([OH])([OH])[c]1ccc(NC2OC(CO)C(O)C(O)C2O)cc1` (stereo unspecified), with 2%; and `CCC1CN1P(=O)(Oc1ccccc1)N1CC1CC` (stereo unspecified), with 7%.
Next, `CCN(CC)CC(=O)c1cc2ccccc2c2ccccc12`: 11%; `O=C1CCCC1Cl` (stereo unspecified): 4%; `N#C[S-].[La+3].c1ccc(-c2ccccn2)nc1.c1ccc(-c2ccccn2)nc1.c1ccc(-c2ccccn2)nc1`: 60%.
`O=c1s[se]c2ccccc12`: the growth inhibition is -2%.
`O=C(CCl)Nc1ccc(Cl)cc1`: the growth inhibition is 1%.
Then `O=C1N[C@H]2[C@H](O)[C@H](O)[C@@H](O)[C@H](O)[C@@H]2c2cc3c(c(O)c21)OCO3`, with 19%; and `O=C(Nc1n[c]([Hg][Cl])[c]([Hg][Cl])s1)OCc1ccccc1`, with 100% (active).
Then `CC[C@@]1(O)C[C@H](OC2CC(N(C)C)C(O)C(C)O2)c2c(cc3c(c2O)C(=O)c2c(O)ccc(O)c2C3=O)[C@H]1C(=O)OC` (stereo partly specified), with 88% (active); and `CCCCCc1cc(O)c(CCCC)c(O)c1`, with -56%.
Next, `NC(=O)/C=C/c1ccc([As]=O)cc1` (stereo unspecified): 4%.
